High-throughput results as filed in PubChem.
Most compounds without a hit are left out; they make up all but 2% or so of the library.
Abeta yeast res – A-beta toxicity reversal in yeast; Potency, µM (series often up to 46.1 µM), hits mostly activators; yeast expressing A-beta42, growth rescue, OD600, 48 h; response scale: 0% DMSO, 100% iron-clioquinol control; actives 0.063% (n = 410,000); note: nearly all actives have a fitted effect of over 55% in size
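Yeast A-beta toxicity model in growth medium with pinned compounds, 48 h at 30 C; growth read as absorbance at 600 nm. Normalized to FeCl3/clioquinol equimolar mix (positive) and DMSO (negative).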
TDP43 rescue – TDP-43 toxicity inhibition in yeast; TDP-43 expressing yeast growth rescue, BacTiter-Glo, 24 h; Potency, µM (highest dose often 46.1 µM), inactives show top-dose growth rescue (activation), most hits filed as activators; actives 1.8% (n = 410,000); AID 652104; note: % of control where 0% means no effect; nearly all actives have a fitted effect of over 50% in size
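Yeast cells expressing TDP-43 under galactose induction are exposed to compounds for 24 hr at 30 deg C. BacTiter-Glo luminescence measures growth, so protective compounds score as activators.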
Glioma ERSR ind – ER stress response induction in glioma. Potency, µM, without a hit: at the highest dose activation, usual class: activators. U87-MG GRP78 promoter luciferase reporter, 16 h. actives 0.02% (n = 420,000); note: series mostly up to about 76 µM; % of control where 0% means no effect; nearly all actives have a fitted effect of over 35% in size
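Stably transfected U87-MG human glioma cells carrying a GRP78-based luminescent sensor were seeded at 1000 cells/well, pin-dosed with compounds and incubated 16 h. Luciferase reagent was then added, and end-point luminescence was read after 10 min at room temperature.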
MBNL1 CUG block – MBNL1-poly(CUG) RNA binding inhibition; Q9NR56; TR-FRET MBNL1-His/biotin-(CUG)12 binding, 665/545 ratio; Potency, µM (titrated, usually from 57.5 µM), for inactives: at the top dose activity change, negative = inhibition, actives largely listed as inhibitors; actives 0.036% (n = 280,000); active = well fitted inhibition curve with a large enough effect in the signal ratio, with a control signal flat, not every such curve was filed as active; inconclusive = small, poorly fitted or top-dose-only effect, or effect the other way, or a change in a side signal; inactive = no such curve, though single readings can be large or run the other way; the % refers to the signal ratio; note: % is set by controls: 0 for no effect and ±100 for the full control effect
Target sequence (Q9NR56 whole entry, looked up): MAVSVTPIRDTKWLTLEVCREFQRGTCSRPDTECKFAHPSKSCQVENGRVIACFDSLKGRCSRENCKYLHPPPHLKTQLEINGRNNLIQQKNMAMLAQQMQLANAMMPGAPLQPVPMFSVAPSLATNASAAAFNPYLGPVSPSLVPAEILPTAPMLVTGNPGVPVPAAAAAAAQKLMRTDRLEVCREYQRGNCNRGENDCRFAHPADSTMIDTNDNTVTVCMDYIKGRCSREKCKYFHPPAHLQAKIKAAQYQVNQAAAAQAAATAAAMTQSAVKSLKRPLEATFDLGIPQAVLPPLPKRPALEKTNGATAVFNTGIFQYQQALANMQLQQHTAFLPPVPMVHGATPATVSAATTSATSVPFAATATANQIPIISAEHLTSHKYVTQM
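Inhibition of protein-RNA binding appears as loss of TR-FRET between terbium anti-His antibody on MBNL1-His and streptavidin-XL665 on biotin-(CUG)12. Activity is normalized to buffer-only and uninhibited-complex controls.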
FUS suppressor – suppressors of FUS proteinopathy in yeast | S. cerevisiae FUS-expressing, growth rescue, OD600, 24 h | Potency, µM (doses to about 76.6 µM), actives largely listed as activators | actives 0.24% (n = 390,000) | AID 1347120;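 note: plate controls were DMSO vehicle for no effect and reference control for full effect; nearly all actives have a fitted effect of over 55% in size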
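Steps: raffinose overnight preculture; dilution to OD 0.005 in 2% galactose minimal medium; compound addition (concentration series); 24hr at 30C, 99% humidity; absorbance read at 600 nm.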
aSyn rescue – alpha-synuclein toxicity inhibition in yeast. Potency, µM (titrated, usually from 46.1 µM), for the others: at the highest dose growth rescue (activation), most hits filed as activators. actives 0.14% (n = 370,000). Yeast expressing alpha-synuclein, growth rescue, BacTiter-Glo, 24 h. AID 652106; note: % of control where 0% means no effect; nearly all actives have a fitted effect of over 65% in size
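Readout is rescue of growth in alpha-synuclein-expressing yeast, so inhibitors of toxicity appear as activators. Growth after 24 hr at 30 deg C in galactose medium is quantified by luminescence.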
* = called active by the depositor; i = inactive; ? = inconclusive; · = no result shown. Unless noted, calls come from the whole dose curve; as a rule, active = well fitted curve in the direction sought with a large enough effect; inconclusive = small, poorly fitted or top-dose-only effect, or another doubt; inactive = no such curve, though single readings can be large; an effect the other way counts as inactive or inconclusive. Potency is the fitted concentration of half-maximal effect.

SMILES | Abeta yeast res | TDP43 rescue | Glioma ERSR ind | MBNL1 CUG block | FUS suppressor | aSyn rescue
CCC(C)(C)c1ccc(Oc2ccc(N)cc2)cc1 | i | ? | -17.2% | -1.4% | i | ?
O=C(Cc1ccc(F)cc1)NCCc1csc(-c2cccc(F)c2)n1 | i | 11.2µM* | -2.6% | · | i | ·
CCC1CCc2sc(C(=O)O)cc2C1 (configuration not stated) | i | 14.1µM* | -4.5% | 5.3% | i | 17.8%
Cc1ccccc1Cn1nnc2c(=O)[nH]c(C3CCCN(C(=O)c4ccc(C(C)(C)C)cc4)C3)nc21 (configuration not stated) | i | ? | 8.7% | · | ? | ·
COc1ccc(-n2cc(C(=O)c3ccccc3O)cn2)cc1 | i | 12.6µM* | -13.3% | 0.4% | i | -4.7%
Cc1cccc(-c2nnc(SCc3ccccc3)o2)c1 | i | 11.2µM* | -3.8% | -4.3% | i | 0.2%
COc1cc(-c2ccno2)ccc1S(=O)(=O)N1CCN(c2ccccc2)CC1 | i | 11.2µM* | 3.4% | · | i | ·
Cc1cc(C)c(NC(=O)/C=C\C(=O)O)c([N+](=O)[O-])c1 | i | 15.8µM* | -0.4% | 5.4% | i | -63.9%
Cc1ccc(C)c(NC(=O)c2cnn(-c3cccc(F)c3)c2C2CCN(C(=O)OC(C)(C)C)CC2)c1 | i | 35.5µM* | -3.3% | · | ? | ·
O=C1C=C(c2ccc(CO)cc2)C[C@@H](c2ccc3c(c2)OCO3)C1 | i | 12.6µM* | -0.8% | · | i | -0.7%
S=C(Nc1nc2c(s1)CCCC2)NC1CC1 | 8.91µM* | 26.4% | 11.1% | 6.2% | i | 1.9%
Cc1cccc(CSc2nnc(-c3ccco3)n2C)c1 | i | 24.4% | 2.4% | 4.4% | i | -3.1%
COc1ccc(C2=CC(=O)C[C@H](c3ccc(Cl)cc3)C2)cc1 | i | ? | -4.6% | · | i | 1.7%
CC(=O)/C(=C\N(C)C)Sc1ccc(Cl)cc1 | ? | 22.4µM* | -7.1% | · | i | ?
COc1ccc(/C=N/NC(=O)c2ccn[nH]2)cc1COc1ccc(Cl)cc1 | i | 17.8µM* | -9.7% | 6.6% | i | 12.1%
COc1ccc(NC(=O)NCCCN2CCCC2=O)c(OC)c1 | i | 0.001µM* | -1.8% | -7.4% | i | ·
Cc1ccc2oc(-c3cc(NC(=O)c4ccco4)ccc3Cl)nc2c1 | i | 9.1% | -0.5% | · | i | ·
Cc1csc(NC(=O)CSc2ccc([N+](=O)[O-])cn2)n1 | i | 12.6µM* | -1.4% | ? | i | 2.7%
CCCCc1ccc(NC(=O)c2ccc(=O)n(Cc3cccc(C)c3)c2)cc1 | i | 0.0% | -1.3% | · | i | 1.3%
COc1ccccc1-n1cc(CN2CCOc3ccc(CN4C[C@@H](C)O[C@@H](C)C4)cc3C2)cn1 | · | · | -3.6% | · | · | ·
CCOc1ccc(OCCN2C(=O)NC3(CCCc4ccccc43)C2=O)cc1 (configuration not stated) | i | 35.5µM* | -5.2% | 18.1% | i | 4.9%
COC(=O)[C@H](C(C)C)N1CCc2nnn(Cc3ccc(C)cc3)c2-c2cc(F)ccc2S1(=O)=O | · | · | · | · | i | ·
COc1cc2nc(N3CCCCC3)nc(NC3CC3)c2cc1OC | · | · | · | · | · | -2.7%
CCC1CN(CCC(=O)N2CCN(c3ncccn3)CC2)Cc2cc(OC)ccc2O1 (configuration not stated) | · | · | -4.7% | · | · | ·
COc1cc(=O)n2c(c1C(=O)N(C)Cc1cscn1)CCN(Cc1ccc3c(c1)OCCO3)CC2 | · | · | -4.5% | · | · | ·
O=C(NC(=S)NC1CCCC1)c1ccccc1 | ? | ? | 1.9% | -1.3% | i | -2.3%
OC(c1ccccc1)c1nc(-c2ccccc2)cs1 (configuration not stated) | i | 0.0% | 6.1% | · | i | 5.4%
